# Shown are actives, neighbours in structure and some others; about 7.5% of the full set was active somewhere.
# HCMV inh: blocks human cytomegalovirus replication; activity change, negative = inhibition, % at 57.5 µM; HFF cells, HCMV-luciferase reporter, 72 h; active compounds read low; 410,000 tested, 4.5% active; in the data active = activity change below about -60%; inconclusive = no clear call, values can overlap the other calls; inactive = above about -39%
#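 Two-dose cell screen: HFF monolayers treated with compounds and infected with luciferase-expressing HCMV at 1 PFU/cell, 72 h at 37C, then lysed for luciferase measurement.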
# Giardia FBPA inh: Giardia lamblia aldolase inhibition; A8B2U2; purified Giardia FBPA; Potency, µM (doses to about 59.6 µM), hits mostly inhibitors; 290,000 tested, 0.71% active; AID 2451; also: nearly all actives have a fitted effect of over 55% in size
# Target sequence (A8B2U2 whole entry, looked up): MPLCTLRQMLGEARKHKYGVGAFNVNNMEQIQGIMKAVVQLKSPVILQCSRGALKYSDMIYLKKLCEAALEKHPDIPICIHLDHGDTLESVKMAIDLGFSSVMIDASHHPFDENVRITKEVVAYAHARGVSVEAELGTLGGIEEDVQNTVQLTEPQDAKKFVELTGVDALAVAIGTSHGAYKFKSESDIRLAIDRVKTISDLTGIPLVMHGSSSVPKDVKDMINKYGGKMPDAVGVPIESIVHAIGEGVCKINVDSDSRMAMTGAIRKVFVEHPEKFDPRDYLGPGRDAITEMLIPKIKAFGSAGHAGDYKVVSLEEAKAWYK
#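 Giardia FBPA (40 nM reagent) was preincubated 10 min at RT with compound (up to 57.5 uM final), then substrate plus GAPDH/TPI/NAD/arsenate coupling system with diaphorase/resazurin was added; resorufin fluorescence (525/598 nm) was read after 20 min.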
# Vaccinia Venus: vaccinia inhibition (Venus reporter); Vaccinia virus Venus reporter expression, fluorescence; Potency, µM (top dose mostly 36.5 µM), most hits filed as inhibitors; 330,000 tested, 0.46% active; calls by dose curve; tested in A549 cells; also: nearly all actives have a fitted effect of over 30% in size
# HCV inhibitor: HCV inhibition; Huh7.5.1 HCVcc-Cre infection, luciferase reporter, 44 h; Potency, µM (highest dose often 41.8 µM), most hits filed as inhibitors; 340,000 tested, 3.4% active
#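 HCVcc-Cre virus at an moi near 0.5 was added right after compound to cells cultured 4 h from seeding (1,000 cells/well). Luciferase activity was determined 44 h later, 15 min after substrate addition at RT.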
# FMDV inh: antivirals against foot and mouth disease virus; FMDV antiviral cell-based qHTS; Potency, µM (highest dose often 57.9 µM), usual class: inhibitors; 410,000 tested, 1.2% active; calls by dose curve; tested in HEK293T cells; also: read-out not given here; nearly all actives have a fitted effect of over 45% in size
# VACV mCherry inh: vaccinia inhibition (mCherry reporter); Vaccinia virus mCherry reporter infection, fluorescence; Potency, µM (highest dose often 36.5 µM), actives largely listed as inhibitors; 310,000 tested, 0.63% active; AID 720579; calls by dose curve; tested in A549 cells; also: nearly all actives have a fitted effect of over 35% in size
# A number is an active result; 0 = inactive; ? = inconclusive; - = not tested or not shown; + = active, no number; [ ] = dose if it differs, or a comment. Unless noted, calls follow the shape of the dose curve; as a rule, active = well fitted curve in the direction sought with a large enough effect; inconclusive = small, poorly fitted or top-dose-only effect, or another doubt; inactive = no such curve, though single readings can be large; an effect the other way counts as inactive or inconclusive.
SMILES,HCMV inh,Giardia FBPA inh,Vaccinia Venus,HCV inhibitor,FMDV inh,VACV mCherry inh
CCC(=O)N1CCc2cc(S(=O)(=O)Nc3ccc4c(c3)OCCO4)ccc21,-87,0,?,2.8µM,0,0
COc1ccc(-c2csc(NC(=O)c3ccccc3NS(=O)(=O)c3ccc(C)cc3)n2)cc1,-96.0,0,?,5.01µM,?,11.2µM
CCN(CC)CCN1C(=O)c2ccccc2NC1c1ccc(F)cc1 (stereo not given),0,0,-,0,0,-
Cc1ccc(Cn2ncc3c(N4CCCC4)ncnc32)cc1,0,0,0,?,0,-
Cc1ccc(NC(=O)Nc2nc3ccccc3s2)cc1NC(=O)Nc1nc2ccccc2s1,-74.3,0,?,14.1µM,0,0
C=CCn1c(O)c(N=NC(=S)Nc2ccccc2F)c2cc(S(=O)(=O)N3CCOCC3)ccc21,-70.1,0,0,?,0,0
Cc1cccc(CNC(=O)c2ccc3nc(-c4ccccc4)c(-c4ccccc4)nc3c2)c1,0,-,0,-,0,0
CC(=O)Nc1sc2c(c1C(c1ccc(F)cc1)N1CCOCC1)CCCC2 (stereo not given),-86.2,0,?,0,?,0
COc1ccc2[nH]c3c(c2c1)CCN1C(=O)C(CC(=O)NC(C)(C)C)C[C@H](C(=O)N2CCCCC2)[C@@]31CCc1ccccc1 (stereo not given in full),0,-,?,0,0,0
COCCCNc1ncnc2sc(C(=O)N3CCCCC3)c(C)c12,-,-,0,-,0,0
CCCC(O)(CCC)C(=O)NN(C(=O)CCl)c1ccccc1,-81,0,-,?,?,-
c1ccc(C[C@H]2CN=C(Nc3ccccc3)N2CCCC2CCCCC2)cc1,-61.0,-,0,3.98µM,0,0
COc1ccc(C2C(=O)N(C3CCC(C)CC3)CC(=O)N2C2CCCCC2)cc1OC (stereo not given),?,-,0,-,0,0
O=S(=O)(c1ccc(Oc2ccc(S(=O)(=O)N3CCOCC3)cc2)cc1)N1CCOCC1,-66,0,0,?,?,-
C=CCNC(=O)/C(C#N)=C/c1ccc(OS(=O)(=O)c2ccc(C)cc2)c(OC)c1,-98.6,0,0,0,20µM,0
NS(=O)(=O)c1ccc(CCNC(=O)c2cccc3ccccc23)cc1,0,0,0,0,0,0
O=C(NCC1CCCO1)c1cccc(Oc2ccc([N+](=O)[O-])cc2)c1 (stereo not given),-88,-,0,?,?,0
Cc1nc(N)sc1-c1csc(Nc2ccccn2)n1,0,?,0,0,0,0
Cc1cc(C)n2c(Nc3ccc4c(c3)OCCO4)c(CCc3ccccc3)nc2n1,0,-,0,-,0,0
Oc1cc2c(cc1O)[C@@H]1c3ccc(O)c(O)c3OC[C@]1(O)C2,-,?,-,-,0,-
COc1ccc(-c2csc3nc(-c4cccnc4)nc(Cl)c23)cc1OC,-71,0,0,?,?,0
O=C(O)c1ccc2c3c(cccc13)C(=O)N(c1ccccc1)C2=O,0,0,0,0,0,0
Cc1ccc(NC(=O)c2ccccc2NS(=O)(=O)c2ccc(F)cc2)cc1S(=O)(=O)N1CCCCC1,-98,0,?,?,?,?
CN(C)c1ccc(-c2noc(C3CCN(C(=O)Nc4ccc(Cl)cc4)CC3)n2)cc1,0,0,0,?,?,0
Cc1cc(NS(=O)(=O)c2ccc(NC(=O)c3ccc(F)cc3)cc2)nc(C)n1,0,-,-,0,0,-
SMILES,HCMV inh,Giardia FBPA inh,Vaccinia Venus,HCV inhibitor,FMDV inh,VACV mCherry inh
c1ccc(CCNc2ncnc3scc(C4COc5ccccc5O4)c23)cc1 (stereo not given),-84,0,-,13µM,28µM,-
O=C(NCCCO)c1cc2c([nH]c3ccccc32)c(-c2ccccc2)n1,0,0,?,10µM,0,0
Cc1nc(SCC(=O)Nc2sccc2C(N)=O)c2c(C)c(C)sc2n1,0,-,0,-,?,0
CC1(C)Cc2ccccc2C2=NNC(=O)C2=N1,-102,4.5µM,28µM,?,?,?
CC1[C@H]2Cc3ccc(O)cc3[C@]1(C)CCN2CCc1ccccc1 (stereo not given in full),0,-,0,0,0,0
COc1ccc(-c2nc(SCC(=O)NCCCc3ccccc3)n[nH]2)cc1,-67,-,0,-,0,0
OC(c1ccc(-c2ccccc2)cc1)c1ncc(-c2cccc(F)c2)[nH]1 (stereo not given),0,-,0,-,0,0
O=C(NCCCN1CCOCC1)c1ccc(CSc2ccc(Cl)cc2)cc1,-69.9,0,0,?,0,0
CCN(CC)CC(O)Cn1c(C)c(-c2ccccc2)c2cc([N+](=O)[O-])ccc21 (stereo not given),-68,0,?,14µM,0,0
COc1cc(N=c2ssnc2Cl)c(OC)cc1Cl,0,?,?,?,?,?
COc1ccc2c(c1)CCC(=O)C(C)CCO2 (stereo not given),0,-,-,-,-,-
O=C(NCc1cccnc1)c1cc(C2CCCCN2S(=O)(=O)c2cccc3cccnc23)on1 (stereo not given),0,-,0,-,0,0
Cc1nc2nc(SCC(=O)NCCCN3CCCCCC3)nn2c(C)c1Cc1ccccc1Cl,+,-,-,?,0,-
O=C(Nc1ccc2ccccc2c1)c1ccccc1O,-99,0,?,?,0,?
CCC1C/C(=C\c2cc(OC)c(OC)cc2OC)C(=O)/C(=C/c2cc(OC)c(OC)cc2OC)C1 (stereo not given),-,0,-,7.08µM,?,-
O=C(CSc1nnc(-c2cccnc2)o1)Nc1ccc(F)cc1,-76.1,-,0,-,0,0
Cc1cccc(C(=O)Nc2ccc3ccccc3c2)c1,-102,0,-,?,0,-
CC[n+]1c(/C=C/N(C)c2ccccc2)sc2ccc(Cl)cc21,-96.6,0,0,?,-,0
Cc1cc(C)c2nc(N3CCCN(C(=O)c4ccco4)CC3)c(C#N)cc2c1,0,?,-,?,0,-
Brc1ccc2c(c1)OCCOCCOc1cc(Br)ccc1OCCOCCOCCO2,-,0,10µM,?,?,?
COc1ccc(Br)cc1CN(C)CC(=O)NCCc1ccc(S(N)(=O)=O)cc1,?,0,0,?,?,0
COc1cccc(/C=C2\SC(=O)N(CCC(=O)N3CCCCC3CCO)C2=O)c1 (stereo not given),0,-,-,?,0,-
O=C(c1ccc([N+](=O)[O-])cc1[N+](=O)[O-])N1CCc2ccccc21,0,0,?,?,0,2.2µM
CCn1cc(C(=O)NCCc2ccccc2)c(=O)c2cc(F)c(N3CCN(C)CC3)cc21,0,0,0,10µM,0,?
Cc1cccc(NC(=O)CSc2ncc(-c3ccc(Br)cc3)[nH]2)c1,0,-,0,-,0,0
O=C(Cc1ccc(Cl)cc1)NCCc1cnc[nH]1,0,0,0,0,0,0
NS(=O)(=O)c1ccc(N=Cc2c(O)n(-c3ccccc3)c(=O)[nH]c2=O)cc1,0,0,0,0,0,0
Cc1ccnc(NC(=O)Nc2ccc3c(c2)OCO3)c1,0,0,0,0,0,0
CC(C)n1c(O)c(N=Nc2ccc(Cl)c(C(=O)O)c2)c2ccccc21,0,0,-,0,0,-
COc1ccc(/C(N)=N/OC(=O)Cc2ccc(OC)c(OC)c2)cc1,-90,0,0,?,-,0

# Screens from PubChem BioAssay.
